Reference: the supplement of paper PMC10849652
About 8,800 targets were measured; listed, in parts, are those with a hit and a random draw of the rest. About 0.5% of all pairs of compound and target were hits. A number with no mark means an inactive call.

Columns and labels:
Test in all cases: log2 fold change, soluble protein after heating vs DMSO (PISA); higher = thermal stabilisation; K562 lysate, 10 uM; active = over 0.2 and 3.5 SD of the protein, either way, in both replicates (recomputed)
lapatinib = compound: CS(=O)(=O)CCNCc1ccc(-c2ccc3ncnc(Nc4ccc(OCc5cccc(F)c5)c(Cl)c4)c3c2)o1 [lapatinib]
Method in brief: (§1)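 Thermal stability, expressed as log-two fold change relative to solvent controls, is given from duplicates. Crude K562 extract in PBS pH 7.4 with 1 mM MgCl2, at 1 mg/mL protein, was treated with 10 μM compound for 30 min and heated in aliquots for 3 min across 48°C-58°C. After pooling, adjustment to 0.5% NP-40 at 4°C and centrifugation at 21,000xg for 90 min, supernatant protein was measured by TMTpro 16plex LC-MS/MS with channel sums equalised.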

pictilisib = compound: CS(=O)(=O)N1CCN(Cc2cc3nc(-c4cccc5[nH]ncc45)nc(N4CCOCC4)c3s2)CC1 [pictilisib]
Method in brief: as §1

crizotinib = compound: C[C@@H](Oc1cc(-c2cnn(C3CCNCC3)c2)cnc1N)c1c(Cl)ccc(F)c1Cl [crizotinib]
Method in brief: as §1

[1] = compound: C[C@H](C1=CC=C(C=C1)C(=O)NC2=C3C=CNC3=NC=C2)N
Method in brief: as §1

duvelisib = compound: C[C@H](Nc1ncnc2nc[nH]c12)c1cc2cccc(Cl)c2c(=O)n1-c1ccccc1 [duvelisib]
Method in brief: as §1

gandotinib = compound: Cc1cc(Nc2cc(CN3CCOCC3)c3nc(C)c(Cc4ccc(Cl)cc4F)n3n2)n[nH]1 [gandotinib]
Method in brief: as §1

tozasertib = compound: Cc1cc(Nc2cc(N3CCN(C)CC3)nc(Sc3ccc(NC(=O)C4CC4)cc3)n2)n[nH]1 [tozasertib]
Method in brief: as §1

doramapimod = compound: Cc1ccc(-n2nc(C(C)(C)C)cc2NC(=O)Nc2ccc(OCCN3CCOCC3)c3ccccc23)cc1 [doramapimod]
Method in brief: as §1

bafetinib = compound: Cc1ccc(NC(=O)c2ccc(CN3CC[C@H](N(C)C)C3)c(C(F)(F)F)c2)cc1Nc1nccc(-c2cncnc2)n1 [bafetinib]
Method in brief: as §1

[2] = compound: Cc1cccc(CC(=O)N2CCc3c2ccc(-c2cn(C)c4ncnc(N)c24)c3F)n1
Method in brief: as §1

nilotinib = compound: Cc1cn(-c2cc(NC(=O)c3ccc(C)c(Nc4nccc(-c5cccnc5)n4)c3)cc(C(F)(F)F)c2)cn1 [nilotinib]
Method in brief: as §1

[3] = compound: Cc1nc(Nc2n[nH]c3c2CN(C(=O)N[C@H](CN(C)C)c2ccccc2)C3(C)C)c2sccc2n1
Method in brief: as §1

dasatinib = compound: Cc1nc(Nc2ncc(C(=O)Nc3c(C)cccc3Cl)s2)cc(N2CCN(CCO)CC2)n1 [dasatinib]
Method in brief: as §1

[4] = compound: Cc1ncc(-c2ccnc(Nc3ccc(S(C)(=O)=O)cc3)n2)n1C(C)C
Method in brief: as §1

[5] = compound: Cn1cc(-c2ccc3c(c2)CCN3C(=O)Cc2cccc(C(F)(F)F)c2)c2c(N)ncnc21
Method in brief: as §1

quisinostat = compound: Cn1cc(CNCC2CCN(c3ncc(C(=O)NO)cn3)CC2)c2ccccc21 [quisinostat]
Method in brief: as §1

tipifarnib = compound: Cn1cncc1[C@@](N)(c1ccc(Cl)cc1)c1ccc2c(c1)c(-c1cccc(Cl)c1)cc(=O)n2C [tipifarnib]
Method in brief: as §1

[6] = compound: NC(=O)Nc1cc(-c2cccc(F)c2)sc1C(=O)N[C@H]1CCCNC1
Method in brief: as §1

[7] = compound: NC(=O)c1cnc(N[C@@H]2CCCC[C@@H]2N)nc1Nc1cccc(-n2nccn2)c1
Method in brief: as §1

[8] = compound: NC1(c2ccc(-c3nc4ccn5c(=O)[nH]nc5c4cc3-c3ccccc3)cc2)CCC1
Method in brief: as §1

UniProt O95202, sequence (O95202 whole entry, looked up): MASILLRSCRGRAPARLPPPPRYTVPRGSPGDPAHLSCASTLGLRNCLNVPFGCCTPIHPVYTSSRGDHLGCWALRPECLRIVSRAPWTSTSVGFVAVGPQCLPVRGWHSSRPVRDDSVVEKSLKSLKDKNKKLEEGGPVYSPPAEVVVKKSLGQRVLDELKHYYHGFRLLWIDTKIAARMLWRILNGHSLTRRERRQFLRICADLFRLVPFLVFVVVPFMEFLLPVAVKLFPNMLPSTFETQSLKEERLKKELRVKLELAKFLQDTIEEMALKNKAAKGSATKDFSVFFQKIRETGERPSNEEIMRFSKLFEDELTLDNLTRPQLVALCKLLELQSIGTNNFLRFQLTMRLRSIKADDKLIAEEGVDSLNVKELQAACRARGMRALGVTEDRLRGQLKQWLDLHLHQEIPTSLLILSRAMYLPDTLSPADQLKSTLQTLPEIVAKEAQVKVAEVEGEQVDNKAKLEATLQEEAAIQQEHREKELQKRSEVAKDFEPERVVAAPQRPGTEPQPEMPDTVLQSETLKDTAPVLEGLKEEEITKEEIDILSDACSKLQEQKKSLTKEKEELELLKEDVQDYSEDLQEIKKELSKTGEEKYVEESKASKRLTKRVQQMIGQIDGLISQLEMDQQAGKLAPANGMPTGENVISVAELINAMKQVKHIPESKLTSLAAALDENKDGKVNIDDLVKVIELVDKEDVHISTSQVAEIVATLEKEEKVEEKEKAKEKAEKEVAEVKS
UniProt Q9Y4W2, sequence (Q9Y4W2 whole entry, looked up): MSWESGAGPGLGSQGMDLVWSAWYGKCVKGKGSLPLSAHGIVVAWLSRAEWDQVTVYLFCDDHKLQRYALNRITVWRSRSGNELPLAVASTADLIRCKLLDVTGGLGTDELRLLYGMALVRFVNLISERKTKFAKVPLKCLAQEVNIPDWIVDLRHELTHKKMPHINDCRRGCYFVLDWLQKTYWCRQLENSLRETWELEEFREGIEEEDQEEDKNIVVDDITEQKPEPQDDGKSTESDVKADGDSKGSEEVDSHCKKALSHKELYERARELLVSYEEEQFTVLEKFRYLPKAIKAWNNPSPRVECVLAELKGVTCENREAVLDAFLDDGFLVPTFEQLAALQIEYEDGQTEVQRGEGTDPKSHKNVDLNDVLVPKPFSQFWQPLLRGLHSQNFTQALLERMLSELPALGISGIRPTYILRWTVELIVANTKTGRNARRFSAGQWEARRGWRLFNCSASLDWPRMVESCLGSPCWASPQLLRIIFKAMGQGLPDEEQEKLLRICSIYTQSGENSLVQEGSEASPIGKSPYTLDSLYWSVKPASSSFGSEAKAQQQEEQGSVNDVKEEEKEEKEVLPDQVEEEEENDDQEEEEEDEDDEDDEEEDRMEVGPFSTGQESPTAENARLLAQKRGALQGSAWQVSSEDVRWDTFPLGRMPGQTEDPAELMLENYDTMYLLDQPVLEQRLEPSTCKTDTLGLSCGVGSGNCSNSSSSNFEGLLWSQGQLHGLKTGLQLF
UniProt Q9BPX6, sequence (Q9BPX6 whole entry, looked up): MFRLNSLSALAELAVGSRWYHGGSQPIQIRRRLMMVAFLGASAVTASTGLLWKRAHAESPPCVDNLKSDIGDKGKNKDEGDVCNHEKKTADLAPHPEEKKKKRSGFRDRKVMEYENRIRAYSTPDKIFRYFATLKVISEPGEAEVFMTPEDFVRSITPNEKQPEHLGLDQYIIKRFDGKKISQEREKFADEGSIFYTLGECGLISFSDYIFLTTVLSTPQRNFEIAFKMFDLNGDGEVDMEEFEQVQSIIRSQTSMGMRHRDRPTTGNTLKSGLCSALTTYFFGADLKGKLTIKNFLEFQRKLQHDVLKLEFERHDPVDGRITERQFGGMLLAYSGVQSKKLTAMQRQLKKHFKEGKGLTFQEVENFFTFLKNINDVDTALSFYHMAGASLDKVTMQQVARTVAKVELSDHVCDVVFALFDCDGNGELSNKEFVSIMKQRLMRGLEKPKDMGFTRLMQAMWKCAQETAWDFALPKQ
UniProt Q8WVR3, sequence (Q8WVR3 whole entry, looked up): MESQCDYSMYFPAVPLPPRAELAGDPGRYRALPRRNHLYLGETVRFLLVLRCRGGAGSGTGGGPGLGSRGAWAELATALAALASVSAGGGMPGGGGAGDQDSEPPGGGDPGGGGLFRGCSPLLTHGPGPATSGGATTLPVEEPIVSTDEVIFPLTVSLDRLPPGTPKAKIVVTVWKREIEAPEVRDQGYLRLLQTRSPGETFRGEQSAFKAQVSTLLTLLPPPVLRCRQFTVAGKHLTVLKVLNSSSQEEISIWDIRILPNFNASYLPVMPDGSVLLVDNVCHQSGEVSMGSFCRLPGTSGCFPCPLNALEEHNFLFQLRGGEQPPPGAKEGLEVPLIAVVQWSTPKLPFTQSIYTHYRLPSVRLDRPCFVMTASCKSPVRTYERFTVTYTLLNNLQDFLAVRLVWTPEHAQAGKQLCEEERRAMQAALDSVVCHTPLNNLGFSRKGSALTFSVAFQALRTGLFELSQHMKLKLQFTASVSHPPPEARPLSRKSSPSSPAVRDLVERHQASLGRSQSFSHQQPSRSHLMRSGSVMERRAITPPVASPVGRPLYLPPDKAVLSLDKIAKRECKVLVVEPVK
UniProt Q9UFC0, sequence (Q9UFC0 whole entry, looked up): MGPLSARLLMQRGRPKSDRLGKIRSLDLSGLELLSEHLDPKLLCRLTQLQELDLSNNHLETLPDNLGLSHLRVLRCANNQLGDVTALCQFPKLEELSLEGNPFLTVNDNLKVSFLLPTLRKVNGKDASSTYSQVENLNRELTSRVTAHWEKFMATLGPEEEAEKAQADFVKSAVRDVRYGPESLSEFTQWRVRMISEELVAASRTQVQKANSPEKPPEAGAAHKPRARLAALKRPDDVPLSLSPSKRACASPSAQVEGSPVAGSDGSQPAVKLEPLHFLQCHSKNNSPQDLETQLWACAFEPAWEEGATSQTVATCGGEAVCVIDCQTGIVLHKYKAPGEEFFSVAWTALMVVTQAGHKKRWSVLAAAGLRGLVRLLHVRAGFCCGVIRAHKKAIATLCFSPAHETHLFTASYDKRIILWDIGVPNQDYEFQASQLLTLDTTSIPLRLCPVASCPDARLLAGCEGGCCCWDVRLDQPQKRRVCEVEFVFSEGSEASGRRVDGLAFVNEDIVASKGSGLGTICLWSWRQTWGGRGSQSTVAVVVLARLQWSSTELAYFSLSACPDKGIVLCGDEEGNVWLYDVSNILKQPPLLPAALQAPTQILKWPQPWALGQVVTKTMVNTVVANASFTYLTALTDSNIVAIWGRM
UniProt P34949, sequence (P34949 whole entry, looked up): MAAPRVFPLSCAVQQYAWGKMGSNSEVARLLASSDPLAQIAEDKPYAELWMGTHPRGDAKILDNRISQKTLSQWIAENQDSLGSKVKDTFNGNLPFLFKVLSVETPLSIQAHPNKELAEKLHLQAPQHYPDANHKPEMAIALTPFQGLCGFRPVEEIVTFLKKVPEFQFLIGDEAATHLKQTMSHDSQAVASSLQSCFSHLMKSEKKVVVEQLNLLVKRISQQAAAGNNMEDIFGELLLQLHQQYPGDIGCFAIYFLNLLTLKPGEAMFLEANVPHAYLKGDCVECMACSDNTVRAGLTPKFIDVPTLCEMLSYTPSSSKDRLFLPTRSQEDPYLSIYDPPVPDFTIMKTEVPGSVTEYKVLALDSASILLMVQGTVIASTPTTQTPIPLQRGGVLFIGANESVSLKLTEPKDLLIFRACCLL
UniProt Q9BW19, sequence (Q9BW19 whole entry, looked up): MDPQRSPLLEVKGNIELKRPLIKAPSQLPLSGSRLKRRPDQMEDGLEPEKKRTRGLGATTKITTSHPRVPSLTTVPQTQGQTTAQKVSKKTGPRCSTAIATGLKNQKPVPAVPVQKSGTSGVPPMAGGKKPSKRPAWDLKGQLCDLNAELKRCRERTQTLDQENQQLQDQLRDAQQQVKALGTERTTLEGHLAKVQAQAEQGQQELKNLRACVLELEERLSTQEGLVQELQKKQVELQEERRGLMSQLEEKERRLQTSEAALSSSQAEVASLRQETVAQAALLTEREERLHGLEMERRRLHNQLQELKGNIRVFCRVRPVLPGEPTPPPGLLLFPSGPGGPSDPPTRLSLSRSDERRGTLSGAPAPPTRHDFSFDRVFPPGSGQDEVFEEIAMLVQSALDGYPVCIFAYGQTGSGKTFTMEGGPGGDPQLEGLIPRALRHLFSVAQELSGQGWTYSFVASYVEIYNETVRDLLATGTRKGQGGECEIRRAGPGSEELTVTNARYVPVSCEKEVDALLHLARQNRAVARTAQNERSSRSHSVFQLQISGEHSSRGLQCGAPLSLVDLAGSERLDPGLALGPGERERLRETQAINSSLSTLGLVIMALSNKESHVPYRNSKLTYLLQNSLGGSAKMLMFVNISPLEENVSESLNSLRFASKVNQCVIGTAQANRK
UniProt P49137, sequence (P49137 whole entry, looked up): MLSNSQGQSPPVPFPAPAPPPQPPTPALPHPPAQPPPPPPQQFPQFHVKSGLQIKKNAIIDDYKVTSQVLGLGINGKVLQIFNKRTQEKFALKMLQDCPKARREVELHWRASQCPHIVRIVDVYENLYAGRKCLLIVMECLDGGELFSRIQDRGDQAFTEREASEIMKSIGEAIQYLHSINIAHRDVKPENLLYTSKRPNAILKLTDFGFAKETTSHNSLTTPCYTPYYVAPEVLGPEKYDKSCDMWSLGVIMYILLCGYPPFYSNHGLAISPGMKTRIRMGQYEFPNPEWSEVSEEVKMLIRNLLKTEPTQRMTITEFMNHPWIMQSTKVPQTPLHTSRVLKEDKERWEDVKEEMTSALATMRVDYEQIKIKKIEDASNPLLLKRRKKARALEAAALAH
UniProt Q7Z3D4, sequence (Q7Z3D4 whole entry, looked up): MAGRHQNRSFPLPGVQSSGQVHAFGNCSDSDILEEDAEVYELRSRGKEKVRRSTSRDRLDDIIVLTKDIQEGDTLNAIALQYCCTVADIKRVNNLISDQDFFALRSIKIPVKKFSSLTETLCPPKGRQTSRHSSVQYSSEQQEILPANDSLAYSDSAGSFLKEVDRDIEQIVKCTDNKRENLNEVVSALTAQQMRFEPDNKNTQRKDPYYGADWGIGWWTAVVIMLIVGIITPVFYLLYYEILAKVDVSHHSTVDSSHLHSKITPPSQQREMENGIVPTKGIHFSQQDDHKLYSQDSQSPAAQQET

Target	log2 fold change (lapatinib)	log2 fold change (pictilisib)	log2 fold change (crizotinib)	log2 fold change [1]	log2 fold change (duvelisib)	log2 fold change (gandotinib)	log2 fold change (tozasertib)	log2 fold change (doramapimod)	log2 fold change (bafetinib)	log2 fold change [2]	log2 fold change (nilotinib)	log2 fold change [3]	log2 fold change (dasatinib)	log2 fold change [4]	log2 fold change [5]	log2 fold change (quisinostat)	log2 fold change (tipifarnib)	log2 fold change [6]	log2 fold change [7]	log2 fold change [8]
LYSMD3 (UniProt Q7Z3D4)	-0.039	-0.039	-0.018	-0.273	0.066	0.307	0.058	0.041	-0.057	0.23	-0.096	-0.293	-0.083	0.171	-0.068	-0.037	0.352 (active)	-0.022	0.057	0.023
MRPL46 (UniProt Q9H2W6)	0.019	0.096	-0.011	0.452 (active)	0.033	-0.09	0.008	0.024	0.034	-0.073	-0.036	0.039	0.016	0.064	0.03	-0.034	0.05	0.03	-0.023	0.035
MAP11 (UniProt Q8WVR3)	-0.047	-0.028	-0.011	-0.102	-0.04	-0.06	-0.024	-0.024	-0.021	0.001	-0.088	0.002	0.002	0.021	-0.058	-0.026	-0.063	0.037	-0.014	-0.007
LRWD1 (UniProt Q9UFC0)	-0.026	-0.049	-0.199	-0.011	0	-0.102	-0.007	0.029	-0.082	0.019	0.026	-0.05	-0.055	0.017	0.02	-0.132	0.007	0.053	0.017	-0.033
LZTS1 (UniProt Q9Y250)	-0.136	-0.222	-0.821	-0.233	0.308	-0.137	-0.1	0.177	-0.268	0.083	-0.13	0.023	0.056	0.167	-0.266	-1.06 (active)	0.087	0.186	-0.02	-0.297
KIF14 (UniProt Q15058)	0.016	-0.277	-0.053	-0.082	0.025	-0.011	0.002	0.046	-0.087	0.042	0.003	0.042	-0.035	0.033	0.007	-0.139	-0.046	0	0.001	-0.024
MAPKAPK2 (UniProt P49137)	-0.04	-0.05	-0.014	0.046	0.033	-0.03	0.004	0.092	-0.037	0.018	0.032	0.068	-0.043	-0.008	0	0.01	0.032	0.148	0.022	0.008
MRPL30 isoform 2 (UniProt Q8TCC3)	0.03	-0.029	-0.094	0.746 (active)	0.068	-0.373 (active)	0.158	0.013	0.043	-0.458 (active)	-0.048	-0.066	-0.038	0.047	0.03	-0.13	0.052	-0.007	0	0.039
MRPL12 (UniProt P52815)	0.094	-0.019	0.086	-0.1	0.011	0	0.077	-0.031	-0.073	0.035	0.032	-0.01	0.034	0.099	-0.013	0.084	0.031	-0.023	-0.022	-0.006
LAS1L (UniProt Q9Y4W2)	-0.004	-0.033	-0.05	-0.051	-0.003	0.017	0.043	0.011	-0.004	0.233 (active)	-0.019	0.008	0.025	0.029	-0.019	-0.083	-0.013	0.033	0.044	-0.024
KIFC1 (UniProt Q9BW19)	-0.021	-0.013	-0.019	-0.016	-0.003	-0.05	0.047	0.021	-0.027	0.031	-0.008	0.003	-0.031	-0.002	0.034	-0.055	0.006	0.001	-0.024	-0.025
KMT2A isoform 3 (UniProt Q03164)	-0.07	-0.102	-0.033	0.091	0.013	0.013	0.148	0.026	-0.41	0.069	0.098	-0.428 (active)	0.017	0.154	0.056	-0.156	-0.178	0.032	0.133	-0.037
LETM1 (UniProt O95202)	-0.001	0.004	-0.043	0.015	-0.018	0.03	0.005	-0.01	-0.049	-0.085	0.038	-0.021	-0.008	0.048	0.007	0.043	0.008	-0.012	-0.011	-0.024
MPI (UniProt P34949)	0.02	-0.017	-0.029	0.174	0.007	-0.055	-0.043	0.032	0.013	-0.014	0.002	-0.02	-0.035	0.019	-0.022	-0.025	0.009	0.029	0.016	-0.026
L3HYPDH (UniProt Q96EM0)	-0.019	-0.032	-0.028	-0.045	-0.014	0.018	-0.002	0.036	-0.018	-0.048	0.019	0.015	0.073	0.001	-0.003	-0.053	-0.002	0.033	0.015	0.009
MICU1 isoform 3 (UniProt Q9BPX6)	-0.052	-0.053	-0.107	0.253 (active)	-0.007	-0.408 (active)	0.049	-0.008	-0.077	-0.209	0.01	-0.044	-0.02	-0.015	0.027	0.002	-0.015	-0.026	0.06	-0.021
